Values joined by “and” are separate entries in the source; they are usually repeats but may differ in a detail not shown here. Equal entries are not always repeated. About 79,000 compounds went through this panel and 15% of them were active in at least one assay; those are over-represented in the sample as a whole. No stated cut-off is given here; in the data, active means growth inhibition above about 70%; inactive means the rest.
How the values were obtained:
[1] = NCI Yeast Anticancer Drug Screen. Data for the rad50 strain (AID 155);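 further: 0% = growth of vehicle-only cultures of the same strain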; settings: S. cerevisiae rad50 strain growth inhibition, stronger effect = higher value; at 50.0 µM unless noted
How it was run: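 Growth of the mutant yeast was measured after compound exposure and referenced to vehicle-treated cultures.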

[2] = NCI Yeast Anticancer Drug Screen. Data for the mec2-1 strain (AID 157); settings: S. cerevisiae mec2-1 strain, stronger effect = higher value; at 50.0 µM unless noted
How it was run: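 Mutant yeast (mec2-1) grown with compound; growth inhibition relative to vehicle control reported.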

[3] = NCI Yeast Anticancer Drug Screen. Data for the sgs1 mgt1 strain (AID 161);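 further: 0% = growth of cultures given vehicle only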; settings: S. cerevisiae sgs1 mgt1 strain, stronger effect = higher value; at 50.0 µM unless noted
How it was run: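 This yeast growth screen uses a strain with defined DNA-repair lesions; compound-treated growth is compared with vehicle-treated growth.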

[4] = NCI Yeast Anticancer Drug Screen. Data for the cln2 rad14 strain (AID 165);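 further: 0% = growth equal to vehicle treated cultures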; settings: S. cerevisiae cln2 rad14 strain, stronger effect = higher value; at 50.0 µM unless noted
How it was run: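 Readout is yeast growth inhibition versus vehicle-treated controls, using a strain with cln2 and rad14 alterations exposed to compound.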

[5] = NCI Yeast Anticancer Drug Screen. Data for the bub3 strain (AID 167); settings: S. cerevisiae bub3 mutant strain, stronger effect = higher value; at 50.0 µM unless noted
How it was run: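 Whole-cell yeast assay. The mutant strain was incubated with compounds, and growth inhibition was determined by comparison with vehicle-treated cells.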

[6] = NCI Yeast Anticancer Drug Screen. Data for the mlh1 rad18 strain (AID 175); settings: S. cerevisiae mlh1 rad18 strain growth inhibition, stronger effect = higher value; at 50.0 µM unless noted
How it was run: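 Genetically defined yeast (DNA repair-deficient) exposed to compounds; growth inhibition determined relative to vehicle.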

Measured: growth inhibition

COc1ccc(NS(=O)c2ccccc2)cc1 (stereo unspecified)
inactive: [1] 10.1% | [2] 1.2% | [3] 3.1% | [4] 6.65% | [5] -2.5% | [6] 7.65%

O=C1OC2(CCCCC2)OC1c1ccccc1 (stereo unspecified)
inactive: [1] 23.4% | [2] 4.2% | [3] 11.9% | [4] 10.5% | [5] 16.2% | [6] 33.5%

CCc1cccc(CC)c1N1C(=O)CC(Sc2ccccc2N)C1=O (stereo unspecified)
inactive: [1] -18.1% | [2] -16.3% | [3] -14.8% | [4] -0.85% | [5] -9.5% | [6] -25.8%

CCOc1c(N=Nc2ccc(Cl)cc2Cl)c(C)nn1C(=S)SC
inactive: [1] 41.4% | [2] 16.1% | [3] 25.9% | [4] 15.5% | [5] -0.45% | [6] 19.6%

CCOC(=O)CC1(N)CC2c3ccccc3OC(=O)C2C(=O)N1 (stereo unspecified)
inactive: [1] 10.6% | [2] 15.1% | [3] 6.15% | [4] 0.45% | [5] -2.8% | [6] -33.6%

Nc1ccc(Cc2cc([N+](=O)[O-])cc([N+](=O)[O-])c2)cc1
inactive: [1] 3.15% | [2] -1.75% | [3] 11.4% | [4] -42% | [5] 15.3% | [6] -29.8%

CON1C(=O)C(c2ccccc2)c2ccccc21 (stereo unspecified)
inactive: [1] 58% | [2] 22.6% | [3] 47.8% | [4] 3.1% | [5] 10.7% | [6] 6.65%

Cn1c(-c2csc(-c3ccc(Cl)cc3)n2)n[nH]c1=S
inactive: [1] 5.65% | [2] 12.8% | [3] 11.6% | [4] 8.3% | [5] 6.35% | [6] -36.1%

NC(=O)c1c(NC=O)ncn1C1OCC(O)C(O)C1O (stereo unspecified)
inactive: [1] -7.95% | [2] -3.85% | [3] 2% | [4] -42% | [5] -1.3% | [6] 12.8%

CC(=O)C(C(C)=O)=C1CCCC(O)O1 (stereo unspecified)
inactive: [1] 20.4% | [2] -0.7% | [3] 4.55% | [4] 5.7% | [5] 2.65% | [6] 13.1%

C/C(=C\CNc1nc(Cl)nc2nc[nH]c12)CO
inactive: [1] -12.3% | [2] -5.6% | [3] -32.6% | [4] 3.6% | [5] -0.4% | [6] -8.4%

C/C(=C\CNc1ncnc2c1ncn2CCC#N)CO
inactive: [1] -17% | [2] 13.2% | [3] -33.2% | [4] 1.5% | [5] 14.8% | [6] -15.9%

O=S(=O)(O)c1ccc(Nc2ccccc2)cc1
inactive: [1] -1.2% and 5.95% | [2] -38.8% and -24.1% | [3] -11% | [4] -18.3% | [5] 2% | [6] -20.9% and 6.2%

CC1=Nc2cc(Cl)c(Cl)cc2N(C)/C1=C/C1=C(Cl)C(=O)c2cc3c(Cl)ccc(Cl)c3cc2C1=O
inactive: [1] -0.05% | [2] 8.75% | [3] 13.1% | [4] 25.1% | [5] -1.4% | [6] 20.8%

Cc1ccc(NC(=O)c2c(Br)c(Br)c(Br)c(Br)c2C(=O)O)cc1Cl
inactive: [1] -1.75% | [2] -5.5% | [3] -8.6% | [4] -22.4% | [5] 2.9% | [6] -9.25%

COC1(OC)CC2C(=O)N(Cc3ccccc3)C1CC2S(=O)(=O)c1ccccc1 (stereo unspecified)
inactive: [1] 6.7% | [2] -2.1% | [3] -16.1% | [4] 22.8% | [5] -2.3% | [6] 11.4%

O=C(O)/C=C1\NC(=O)NC1=O
inactive: [1] 16.1% | [2] -5.1% | [3] 11.8% | [4] 6.1% | [5] 5.75% | [6] 33%

COc1cc(N=C=S)ccc1NC(=O)c1cc(Br)cc(Br)c1O
inactive: [1] 55.9% | [2] 39.4% | [3] 46.6% | [4] 31.2% | [5] 1.15% | [6] 45%

CCC1CC2CC(c3cc4c(cc3OC)N(C)C3C(O)(C(=O)OC)C(OC(C)=O)C5(CC)C=CCN6CCC43C65)c3[nH]c4ccccc4c3CCN(C1)C2 (stereo unspecified)
inactive: [1] 17.9% | [2] 14.3% | [3] 28.9% | [4] 2% | [5] 8.65% | [6] 43.4%

CC[N+](CC)(CC)CCOC(=O)c1cc(OC)c(OC)c(OC)c1
inactive: [1] -16.4% | [2] -20.4% | [3] -2.35% | [4] 15.4% | [5] 4.1% | [6] -0.6%

CC[N+]1(CC)CC[N+]2(CC1)CC[N+]1(CC[N+](CC)(CC)CC1)CC2
inactive: [1] -16.9% | [2] -3.4% | [3] 12.1% | [4] -26.6% | [5] 1.7% | [6] 2.7%

CC(C)(C)C(=O)CC(=O)C(F)(F)C(F)(F)C(F)(F)F.CC(C)(C)C(=O)CC(=O)C(F)(F)C(F)(F)C(F)(F)F.CC(C)(C)C(=O)CC(=O)C(F)(F)C(F)(F)C(F)(F)F.[La]
inactive: [1] 2.85% | [2] -0.9% | [3] -3.95% | [4] -8.85% | [5] -3.95% | [6] 18.8%

CC(=O)Oc1c(C)c2c(c3ncccc13)OC(C)C2 (stereo unspecified)
inactive: [1] 39.2% | [2] 14.1% | [3] 32.4% | [4] 19.1% | [5] 40.1% | [6] 34.8%

COc1ccccc1OC(=O)Nc1ccc(S(=O)(=O)NC2CCCCC2)cc1
inactive: [1] 12.1% | [2] -10.8% | [3] 0% | [4] 2.25% | [5] -5.95% | [6] -2.2%

Cc1ncc(CN=Cc2ccc(Cl)cc2)c(N)n1
inactive: [1] 9.8% | [2] 17% | [3] -9.45% | [4] -12% | [5] 8.9% | [6] 13.2%

CCOC(=O)c1[nH]c(-c2[nH]c(-c3[nH]c(-c4[nH]c(C(=O)OCC)c(C)c4C(=O)OCC)c(C(=O)OCC)c3C)c(C)c2C(=O)OCC)c(C(=O)OCC)c1C
inactive: [1] -24.7% | [2] -16% | [3] -21.3% | [4] 6.85% | [5] -14.1% | [6] -74%

CCC(CC)NC(CC)COC(=O)c1ccc(N)cc1 (stereo unspecified)
inactive: [1] 8.4% | [2] -4.3% | [3] -0.05% | [4] -0.5% | [5] 5.8% | [6] -4.9%

CC(C)N1C(=O)N(Cl)C2C1N(Cl)C(=O)N2Cl (stereo unspecified)
inactive: [1] 15% | [2] -0.4% | [3] -6.7% | [4] 22.6% | [5] -3.55% | [6] 53.9%

Cn1c(=O)c2[nH]c(Nc3cccc(Cl)c3)nc2n(C)c1=O
inactive: [1] -26.3% | [2] 8.75% | [3] -18.8% | [4] -13.2% | [5] -1.85% | [6] 17.1%

CC(=O)N1C(=O)C2(c3ccccc31)c1cccc3c1C(=C1C(=O)OC(=O)C12)C(=O)N3C(C)=O (stereo unspecified)
inactive: [1] 64.5% | [2] 22.4% | [3] 52.3% | [4] 9.55% | [5] 8.85% | [6] 48.1%

O=C(O)C1Cc2c([nH]c3ccccc23)CN1 (stereo unspecified)
inactive: [1] 8.45% | [2] -10.9% | [3] 11.6% | [4] 2.25% | [5] 24.1% | [6] 9.25%

CCCCCCc1cc2cc(-c3csc(CC#N)n3)c(=O)oc2cc1O
inactive: [1] 13.1% | [2] 14.1% | [3] -29.2% | [4] -6.6% | [5] -32.8% | [6] -32%

Cc1nn(C(=O)c2ccc(Cl)cc2)c2c1C(c1ccc([N+](=O)[O-])cc1)SC(N)=N2 (stereo unspecified)
inactive: [1] -14.8% | [2] 7.4% | [3] 16.4% | [4] -16.8% | [5] -16.1% | [6] -4.1%

O=C(Nc1ccc(Br)c2ccccc12)c1ccc2ccccc2c1O
inactive: [1] -0.05% | [2] -2.1% | [3] -26.1% | [4] -11.2% | [5] -37.5% | [6] -78.8%

C/C(=N\Nc1nc2ccccc2s1)c1ccc2c(c1)Sc1ccccc1O2
inactive: [1] 42.9% | [2] 7.7% | [3] 11.9% | [4] 21.8% | [5] -1.8% | [6] 15.9%

COCN(CCc1ccccc1)CCN(C)C
inactive: [1] 1.4% | [2] 5.1% | [3] 35% | [4] 7.2% | [5] 2.05% | [6] 16.5%

COc1ccc2c(c1)c(COC(C)=O)c(C)c[n+]2[O-]
inactive: [1] 25.1% | [2] 28.8% | [3] 42.1% | [4] 16.6% | [5] 22.1% | [6] 52.9%

CC1(O)C2CC3CC(C2)CC1C3 (stereo unspecified)
inactive: [1] -1.1% | [2] -3.1% | [3] -13.3% | [4] -59% | [5] 13.2% | [6] 10.3%

CCCCN(CCCC)CC(C(=O)Nc1ccc([N+](=O)[O-])cc1[N+](=O)[O-])/C(C)=N\NC(=S)NN (stereo unspecified)
inactive: [1] 3.55% | [2] -6.8% | [3] 44.7% | [4] 24.8% | [5] 16.2% | [6] 24.4%

COc1ccc(C)cc1S(=O)(=O)c1ccc(Cl)cc1[N+](=O)[O-]
inactive: [1] -2.55% | [2] -11.1% | [3] 2% | [4] -12.7% | [5] 2.25% | [6] -25.1%

CN(C)c1ccc(C=Nc2c(N)n(C)c(=O)n(C)c2=O)cc1
inactive: [1] -12.3% | [2] -0.2% | [3] -11.2% | [4] -32.7% | [5] -9.45% | [6] -2.9%
